# Inconclusive results are not listed. Entries that show only a call come without a potency. A number with no mark means an inactive call. Activity calls are given as the source filed them. Unless noted, the call rests on the fitted dose curve.
# How the values were obtained:
# [1] = qHTS assay to identify small molecule agonists of the vitamin D receptor (VDR) signaling pathway - cell viability counter screen (AID 743224; active means well fitted curve in the direction sought with a large enough effect in the repeat runs; an effect the other way counts as inactive or inconclusive; further: series mostly up to about 63 µM; nearly all actives have a fitted effect of over 50% in size)
# Summary of the method: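 In parallel with the bla FRET readout, cytotoxicity toward VDR-bla cells after 16 h compound exposure was assessed by CellTiter-Glo, with luminescence recorded after a 30 min room-temperature incubation.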
# [2] = qHTS assay to identify small molecule antagonists of the vitamin D receptor (VDR) signaling pathway - cell viability counter screen (AID 743225; active means well fitted curve in the direction sought with a large enough effect in the repeat runs; an effect the other way counts as inactive or inconclusive; further: nearly all actives have a fitted effect of over 50% in size)
# Summary of the method: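 Viability counter screen run in the same wells as the beta-lactamase reporter assay: HEK 293T VDR-UAS-bla cells, 16 h compound exposure at 37C with 3 nM (final) 1-alpha,25-dihydroxyvitamin D3. CellTiter-Glo luminescence, 30 min, room temperature.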
# [3] = qHTS assay to identify small molecule agonists of the NFkB signaling pathway - cell viability counter screen (AID 1159515); further: series mostly up to about 61 µM; nearly all actives have a fitted effect of over 55% in size
# Summary of the method: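 Plate 2,000 NFkB-bla ME-180 cells/well; incubate overnight. Add compounds, 5 hr at 37 C. Add FRET substrate, 1.5 hr RT. Add CellTiter-Glo, 30 min RT; read luminescence.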
# [4] = qHTS assay to identify small molecule agonists of the endoplasmic reticulum stress response signaling pathway (AID 1159516; active means well fitted activation curve with a large enough effect in the signal ratio in the repeat runs, not every such curve was filed as active; the % refers to the signal ratio)
# Summary of the method: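 Beta-lactamase expression from the ER stress response element in HeLa reporter cells is quantified with the LiveBLAzer B/G FRET substrate, read at 405 nm excitation after 2 hr at room temperature, following 5 hr compound treatment at 37 C.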
# [5] = qHTS assay to identify small molecule agonists of the endoplasmic reticulum stress response signaling pathway - cell viability counter screen (AID 1159517); further: series mostly up to about 61 µM; nearly all actives have a fitted effect of over 50% in size
# Summary of the method: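 Steps: seed 1,500 ESRE-bla HeLa cells per well; incubate overnight at 37 C, 5% CO2; add compounds in DMSO for 5 hr; run FRET substrate 2 hr RT; add CellTiter-Glo, wait 30 min, read luminescence.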
# [6] = qHTS assay to identify small molecule antagonists of the retinoid-related orphan receptor gamma (ROR-gamma) signaling pathway - cell viability counter screen (AID 1159520; active means well fitted curve in the direction sought with a large enough effect in the repeat runs; an effect the other way counts as inactive or inconclusive; further: nearly all actives have a fitted effect of over 50% in size)
# Summary of the method: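 Tet-on ROR gamma CHO cells were given compounds for 2 hr, then doxycycline hyclate at 1 uM final, and incubated 16 hr at 37 C. Viability was measured as ATP content by CellTiter-Glo luminescence.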
# [7] = target: Nuclear receptor ROR-gamma (Homo sapiens) (UniProt P51449); test: qHTS assay to identify small molecule antagonists of the retinoid-related orphan receptor gamma (ROR-gamma) signaling pathway (AID 1159521; active means well fitted curve in the direction sought with a large enough effect in the repeat runs; an effect the other way counts as inactive or inconclusive)
# Summary of the method: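 Luminescence readout (ONE-Glo, 30 min RT) after 16 h doxycycline induction; loss of signal scored as antagonism. CHO cells with TET-inducible RORγ and RORE-LUC reporter; compounds added 2 h before 1 uM final doxycycline.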
# [8] = qHTS assay to identify small molecule agonists of the AP-1 signaling pathway - cell viability counter screen (AID 1159525); further: nearly all actives have a fitted effect of over 55% in size
# Summary of the method: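 Same-well cytotoxicity counter screen of the Tox21 10K library in ME-180 cells. The readout is ATP-dependent luminescence after 5 h compound treatment. Data are normalised to DMSO and tetra n-octyl ammonium bromide controls.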
# [9] = qHTS assay to identify small molecule agonists of the AP-1 signaling pathway (AID 1159526)
# [10] = target: Retinoic acid receptor RXR-alpha (Homo sapiens) (UniProt P19793); test: qHTS assay to identify small molecule agonists of the RXR signaling pathway (AID 1159527); further: nearly all actives have a fitted effect of over 35% in size; further: potency means the concentration at half of the fitted maximal effect
# Retinoic acid receptor RXR-alpha (Homo sapiens), sequence (P19793 whole entry, looked up): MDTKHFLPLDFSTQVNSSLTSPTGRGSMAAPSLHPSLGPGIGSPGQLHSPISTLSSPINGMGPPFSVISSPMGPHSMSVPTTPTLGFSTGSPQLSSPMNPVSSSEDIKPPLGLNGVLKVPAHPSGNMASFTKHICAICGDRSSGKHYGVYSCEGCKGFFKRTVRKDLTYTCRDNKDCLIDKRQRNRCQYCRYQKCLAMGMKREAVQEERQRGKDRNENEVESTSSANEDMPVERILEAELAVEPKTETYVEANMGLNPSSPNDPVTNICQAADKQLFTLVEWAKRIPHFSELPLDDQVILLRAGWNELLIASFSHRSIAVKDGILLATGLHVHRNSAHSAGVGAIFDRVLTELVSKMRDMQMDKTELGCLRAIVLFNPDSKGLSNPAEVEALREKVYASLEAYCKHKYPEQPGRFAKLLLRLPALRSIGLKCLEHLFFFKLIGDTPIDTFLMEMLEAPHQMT
# Summary of the method: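 Agonist mode; 9-cis retinoic acid positive control. HEK 293T UAS-bla reporter cells, 2% charcoal-stripped FBS, 16 hr compound exposure at 37 C/5% CO2. LiveBLAzer B/G FRET substrate 2 hr RT; ex 405, em 460/530 nm.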
structure (smiles),measurement,setting,value
O=Cc1ccccc1S(=O)(=O)O,outcome,[1],inactive
same,outcome,[2],inactive
same,outcome,[3],inactive
same,Potency,[4],inactive
same,outcome,[5],inactive
same,outcome,[6],inactive
same,outcome,[7],inactive
same,outcome,[8],inactive
same,Potency,[9],inactive
same,Potency,[10],9.77 µM (active)
COc1cc2nc(N3CCN(C(=O)C4CCCO4)CC3)nc(N)c2cc1OC (stereo not given),outcome,[3],inactive
same,Potency,[4],inactive
same,outcome,[5],inactive
same,outcome,[6],inactive
same,outcome,[7],inactive
same,outcome,[8],inactive
same,Potency,[9],inactive
same,Potency,[10],inactive
CC(=O)SCC(CC(=O)c1ccc(C)cc1)C(=O)O (stereo not given),outcome,[1],inactive
same,outcome,[2],inactive
same,outcome,[3],inactive
same,Potency,[4],inactive
same,outcome,[5],inactive
same,outcome,[6],inactive
same,outcome,[7],inactive
same,outcome,[8],inactive
same,Potency,[9],inactive
same,Potency,[10],inactive
Cc1nc2ccc(Cl)cc2[nH]1,outcome,[3],inactive
same,Potency,[4],inactive
same,outcome,[5],inactive
same,outcome,[6],inactive
same,outcome,[7],inactive
same,outcome,[8],inactive
same,Potency,[9],inactive
same,Potency,[10],inactive
CCNC(=O)C(C)OC(=O)Nc1ccccc1 (stereo not given),outcome,[1],inactive
same,outcome,[2],inactive
same,outcome,[3],inactive
same,Potency,[4],inactive
same,outcome,[5],inactive
same,outcome,[6],inactive
same,outcome,[7],inactive
same,outcome,[8],inactive
same,Potency,[9],inactive
same,Potency,[10],inactive
COCc1nnc(-c2ccc[n+]([O-])c2)n1-c1c(Cl)c(Cl)cc2[nH]c(=O)c(=O)[nH]c12,outcome,[1],inactive
same,outcome,[2],inactive
same,outcome,[3],inactive
same,Potency,[4],inactive
same,outcome,[5],inactive
same,outcome,[6],inactive
same,outcome,[7],inactive
same,outcome,[8],inactive
same,Potency,[9],inactive
same,Potency,[10],inactive
O=C(O)Cc1ccccc1Oc1ccc(Cl)cc1Cl,outcome,[1],inactive
same,outcome,[3],inactive
same,Potency,[4],inactive
same,outcome,[5],inactive
same,outcome,[6],inactive
same,outcome,[7],inactive
same,outcome,[8],inactive
same,Potency,[9],inactive
same,Potency,[10],inactive
O=C1c2ccccc2C(=O)N1CO,outcome,[1],inactive
same,outcome,[2],inactive
same,outcome,[3],inactive
same,Potency,[4],inactive
same,outcome,[5],inactive
same,outcome,[6],inactive
same,outcome,[7],inactive
same,outcome,[8],inactive
same,Potency,[9],inactive
same,Potency,[10],inactive
CCCc1ccc(O)c(OC)c1,outcome,[1],inactive
same,outcome,[3],inactive
same,Potency,[4],inactive
same,outcome,[5],inactive
same,outcome,[6],inactive
same,outcome,[7],inactive
same,outcome,[8],inactive
same,Potency,[9],inactive
same,Potency,[10],inactive
Cc1ccc(OC(=O)CC(C)C)cc1,outcome,[3],inactive
same,Potency,[4],inactive
same,outcome,[5],inactive
same,outcome,[6],inactive
same,outcome,[7],inactive
same,outcome,[8],inactive
same,Potency,[9],inactive
CC(CN1CC(=O)NC(=O)C1)N1CC(=O)NC(=O)C1 (stereo not given),outcome,[1],inactive
same,outcome,[2],inactive
same,outcome,[3],inactive
same,Potency,[4],inactive
same,outcome,[5],inactive
same,outcome,[6],inactive
same,outcome,[7],inactive
same,outcome,[8],inactive
same,Potency,[9],inactive
same,Potency,[10],inactive
C[C@@H]1NC(=O)[C@@H](N)CNC(=O)[C@H](C2CCNC(N)=N2)NC(=O)/C(=C/NC(N)=O)NC(=O)[C@H](CNC(=O)C[C@@H](N)CCCN)NC1=O (stereo not given in full),"activity change, negative = cytotoxicity",[1],-2.65% [at 0.55 µM]
same,"viability change, negative = cytotoxic",[2],3.48% [at 0.628 µM]
same,"activity, negative = cytotoxic",[3],1.55% [at 0.628 µM]
same,activation,[4],0.164% [at 0.628 µM]
same,"activity change, negative = cytotoxicity",[5],13.9% [at 0.628 µM]
same,"activity, negative = cytotoxicity",[6],1.69% [at 0.349 µM]
same,"activity change, negative = inhibition",[7],9.3% [at 0.35 µM]
same,"viability change, negative = cytotoxic",[8],0.985% [at 0.29 µM]
same,activation,[9],-1.11% [at 0.29 µM]
same,activation,[10],5.99% [at 0.29 µM]
CC(C)CC(O)Cc1ccccc1 (stereo not given),outcome,[1],inactive
same,outcome,[3],inactive
same,Potency,[4],inactive
same,outcome,[5],inactive
same,outcome,[6],inactive
same,outcome,[7],inactive
same,outcome,[8],inactive
same,Potency,[9],inactive
same,Potency,[10],inactive
CN(C)CCc1c[nH]c2ccc(CS(=O)(=O)N3CCCC3)cc12,outcome,[1],inactive
same,outcome,[2],inactive
same,outcome,[3],inactive
same,Potency,[4],inactive
same,outcome,[5],inactive
same,outcome,[6],inactive
same,outcome,[7],inactive
same,outcome,[8],inactive
same,Potency,[9],inactive
same,Potency,[10],inactive
COC(=O)c1ccccc1Cl,outcome,[1],inactive
same,outcome,[2],inactive
same,outcome,[3],inactive
same,Potency,[4],inactive
same,outcome,[5],inactive
same,outcome,[6],inactive
same,outcome,[7],inactive
same,outcome,[8],inactive
same,Potency,[9],inactive
same,Potency,[10],inactive
CCCCS,outcome,[1],inactive
same,outcome,[2],inactive
same,outcome,[3],inactive
same,Potency,[4],inactive
same,outcome,[5],inactive
same,outcome,[6],inactive
same,outcome,[7],inactive
same,outcome,[8],inactive
same,Potency,[9],inactive
same,Potency,[10],inactive
CCCCCCCCCCCCCCCC(=O)OC,outcome,[1],inactive
same,outcome,[2],inactive
same,outcome,[3],inactive
same,Potency,[4],inactive
same,outcome,[5],inactive
same,"activity, negative = cytotoxicity",[6],1.29% [at 19 µM]
same,"activity change, negative = inhibition",[7],7.03% [at 19 µM]
same,"viability change, negative = cytotoxic",[8],-12.9% [at 15.8 µM]
same,activation,[9],17.1% [at 15.8 µM]
same,activation,[10],-1.09% [at 15.8 µM]
O=C(CCBr)N1CCN(C(=O)CCBr)CC1,outcome,[1],inactive
same,outcome,[2],inactive
same,outcome,[3],inactive
same,Potency,[4],inactive
same,outcome,[5],inactive
same,outcome,[6],inactive
same,outcome,[7],inactive
same,outcome,[8],inactive
same,Potency,[9],inactive
same,Potency,[10],inactive
Cc1ccc(O)c([N+](=O)[O-])c1,outcome,[1],inactive
same,outcome,[2],inactive
same,outcome,[3],inactive
same,Potency,[4],inactive
same,outcome,[5],inactive
same,outcome,[6],inactive
same,outcome,[7],inactive
same,outcome,[8],inactive
same,Potency,[9],inactive
same,Potency,[10],inactive
COc1ccccc1N1CCN(CC(O)COc2cc(OC)c(OC)c(OC)c2)CC1 (stereo not given),outcome,[1],inactive
same,outcome,[2],inactive
same,outcome,[3],inactive
same,Potency,[4],inactive
same,outcome,[5],inactive
same,outcome,[6],inactive
same,outcome,[7],inactive
same,outcome,[8],inactive
same,Potency,[9],inactive
same,Potency,[10],inactive
O=P(O)(O)C(O)(Cc1cccnc1)P(=O)(O)O,outcome,[1],inactive
same,outcome,[2],inactive
same,outcome,[3],inactive
same,Potency,[4],inactive
same,outcome,[5],inactive
same,outcome,[6],inactive
same,outcome,[7],inactive
same,outcome,[8],inactive
same,Potency,[9],inactive
same,Potency,[10],inactive
CSC(=O)c1cccc2nnsc12,outcome,[1],inactive
same,outcome,[2],inactive
same,outcome,[3],inactive
same,Potency,[4],inactive
same,outcome,[5],inactive
same,outcome,[6],inactive
same,outcome,[7],inactive
same,outcome,[8],inactive
same,Potency,[9],inactive
same,Potency,[10],inactive
O=C(c1ccccc1)c1cccc(O)c1,outcome,[1],inactive
same,outcome,[2],inactive
same,outcome,[3],inactive
same,Potency,[4],inactive
same,outcome,[5],inactive
same,outcome,[6],inactive
same,outcome,[7],inactive
same,outcome,[8],inactive
same,Potency,[9],inactive
same,Potency,[10],inactive
C[C@@H]1CC[C@@]2(OC1)O[C@H]1C[C@H]3[C@@H]4CC[C@H]5C[C@@H](O)CC[C@]5(C)[C@H]4CC(=O)[C@]3(C)[C@H]1[C@@H]2C,"activity change, negative = cytotoxicity",[1],4.49% [at 5.95 µM]
same,"viability change, negative = cytotoxic",[2],-3.49% [at 6.95 µM]
same,"activity, negative = cytotoxic",[3],6.74% [at 6.95 µM]
same,activation,[4],3.05% [at 6.95 µM]
same,"activity change, negative = cytotoxicity",[5],-1.94% [at 6.95 µM]
same,"activity, negative = cytotoxicity",[6],4% [at 8.39 µM]
same,"activity change, negative = inhibition",[7],0.0168% [at 8.39 µM]
same,"viability change, negative = cytotoxic",[8],2.16% [at 6.97 µM]
same,activation,[9],-4.54% [at 6.97 µM]
same,activation,[10],2.2% [at 6.98 µM]

# — PubChem BioAssay (Tox21)
